This is part of a sample that, as a whole, favours compounds with a hit. Of some 83,000 tested, about 20% had one in any assay.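 Testing used 96-well plates and a 48-hour single-concentration exposure. Example: -40 means 40% of the starting cells died.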 Unmarked numbers belong to inactive results. Active and inactive are the calls of the source. How the source made its calls: active means growth percent below 10; inactive means the rest.

Results on 40 compounds are retold here after PubChem BioAssay (NCI).

The assay deals with HL-60(TB) leukemia. The assay can be described thus: NCI-60 one-dose screen, 48 h (100 = growth as untreated, 0 = no growth, -100 = all killed). To be noted: 10 µM unless noted.
Turning to `CSc1ccc(C(=O)Nc2ccc3nn(/C(C#N)=C/c4ccccn4)nc3c2)cc1`, the growth was -21.9% (active).
As to `COc1ccc(N=Nc2c(N)nn3c(-c4ccc5c(c4)C=S=C5)ccnc23)cc1`, the growth was 37.7%.
As for `CCc1ccccc1NC(=O)N/C(N)=N/c1nc2ccccc2s1`, the figure is -27.2% (active); as for `C#CCOc1ccc(/C=N/Nc2nc(-c3ccc(Cl)cc3)cs2)cc1OC`, 20.1%; as for `COc1ccc(C(=O)Nc2ccc(-c3ccc4c(c3)NC(=O)/C4=C\c3ccc[nH]3)cc2)cc1`, 89.6%.
As for `COc1ccc2[nH]cc(-c3nnc(N)nc3-c3c[nH]c4ncc(Br)cc34)c2c1`, the figure is 103%; as for `Cc1ccccc1[C@H]1C(C(=O)c2ccc(Cl)cc2)C2(N[C@@H]1c1ccccc1)C(=O)Nc1ccc(Br)cc12` (stereo not given in full), -1.57% (active).
In the case of `CCCSc1nnc(-c2c(C)nc3sccn23)o1` it was 98.3%; in that of `COc1cc(/C=N/NC(=O)c2ccc(OCc3nc4ccc(Cl)cc4[nH]3)cc2)cc(OC)c1OC`, 28.2%.
As for `COc1cc2c3c(n(CCCNCCO)c(=O)c2cc1OC)-c1nc2c(cc1C3=O)OCO2`, the growth was 38.3%.
As for `Cc1c(C(=O)NNC(=O)Nc2ccc(Cl)cc2)nnn1-c1ccc(Br)cc1`, the figure is 103%; as for `OCC1(CCCc2ccccc2)CCCN(c2nccc3ccccc23)C1` (stereo not given), 22.7%; as for `FC(F)(F)c1cc2c(Cl)ncnc2n1CCN1CCCCC1`, -13.5% (active).
As for `CC(C)c1ccc2c(N)c(C(=O)Nc3ccc(C(F)(F)F)cn3)sc2n1`, the figure is 46.8%; as for `Cn1cc(-c2cc3nc(-c4c[nH]c5ccccc45)cc(N)n3n2)c2ccccc21`, -41.2% (active).
In the case of `COc1ccc(-c2cc(C(=O)N=Nc3c(O)[nH]c4ccc(Cl)cc34)c3ccccc3n2)cc1` it was 96%; in that of `CCn1c(SCC(=O)Nc2ccc(-c3nc4ccccc4[nH]3)cc2)nc2ccccc2c1=O`, 0.454% (active); in that of `CCCCSc1nc(NCCc2c[nH]c3ccccc23)c(C#N)c(-c2ccccc2)n1`, 45.8%.
For `COc1ccc(N2N=C(c3ccc4c(c3)OCO4)CC2c2cccc(NC(=O)CCCNS(=O)(=O)c3ccc(F)cc3)c2)cc1` (stereo not given), the growth was 55.7%.
For the compound `Cn1cc(-c2cc(N)n3nc(-c4c[nH]c5ccccc45)cc3n2)c2ccccc21`, the growth is -24.5% (active).
As for `CN1CCc2c(sc3ncnc(N/N=C/c4cn(-c5ccccc5)nc4-c4ccc(Br)cc4)c23)C1`, the figure is -4.94% (active); as for `C=CCSc1nnc(-c2ccc(-c3nc4ccccc4[nH]3)cc2)o1`, 57.6%; as for `Cn1cc(Nc2ncnc(-c3ccc(N4CCCC4)c(C#N)c3)n2)cn1`, 49.1%.
Regarding `COc1ccc(-c2nc3cc(C)ccc3n2CC(=O)N=Nc2c(O)[nH]c3ccccc23)cc1`, the growth is 8.05% (active).
In the case of `COc1ccc2[nH]c(=O)c(CSc3ccccc3Nc3nccc(-c4ccc(C(F)(F)F)cc4)n3)cc2c1` it was 1.94% (active).
In the case of `O=C(CNc1nc(-c2ccccc2)cs1)Nc1ccc([N+](=O)[O-])cc1Cl` it was 21.9%; in that of `COc1cccc(-c2ccnc(/N=C(\N)Nc3ccc(S(=O)(=O)Nc4nc(C)cc(C)n4)cc3)n2)c1`, 91.9%; in that of `CCCCN1C(=O)/C(=C\C(=O)c2cc3ccccc3oc2=O)c2ccccc21`, 74.8%.
As for `CCCCSc1nc(Nc2ccc(S(N)(=O)=O)cc2)c(C#N)c(-c2cc(OC)c(OC)c(OC)c2)n1`, the figure is -28% (active); as for `O=C(NC(=S)N1CCN(c2ncnc3c2cnn3-c2ccccc2)CC1)c1ccc(Cl)cc1`, 95.5%.
As to `O=C(Nc1ccc(-c2ccc3c(c2)NC(=O)/C3=C\c2ccc[nH]2)cc1)Nc1ccc(Cl)c(Cl)c1`, the growth is 51.8%.
Regarding `C#C[C@]1(O)CC[C@H]2[C@@H]3CC=C4c5sc(-c6ccc([N+](=O)[O-])cc6)nc5CC[C@]4(C)[C@H]3CC[C@@]21C`, the growth was 23.7%.
As for `COc1cc(/C=C/C(=O)c2cnn(-c3cc(=O)[nH]c4ccc(C)cc34)c2C)cc(OC)c1OC`, the figure is -28.4% (active); as for `COc1ccc(C(SCCNCc2cc(N(C)C)ccn2)(c2ccccc2)c2ccccc2)cc1`, -43.7% (active); as for `COc1ccc(-c2cc(C(=O)Oc3ccc(C=O)cc3OC)nn2-c2ccc(S(C)(=O)=O)cc2)cc1`, 86.5%.
In the case of `[2H]C([2H])([2H])Oc1ccc2ncc(C#Cc3cncc(C(=O)Nc4ccc(CN5CCN(C)CC5)c(C(F)(F)F)c4)c3)n2n1` it was -60.4% (active); in that of `CC(=O)OC[C@@]1(C)C2CC[C@]3(C)C(CC=C4C5CC(C)(C)CC[C@]5(C(=O)Nc5cccc(C)c5)CC[C@]43C)[C@@]2(C)C[C@@H](OC(C)=O)[C@@H]1OC(C)=O` (stereo not given in full), 29.4%.
`O=c1[nH]c2ccccc2cc1CSc1nccc(-c2ccc3ccccc3c2)n1`: the growth was 50.7%.
For `Cc1noc2c(Cc3ccc([N+](=O)[O-])cc3)nn(CC(=O)N/N=C/c3ccc(Br)cc3)c(=O)c12`, the growth is 95.4%.
In the case of `CCOC(=O)c1ccc(Nc2nc(NN)nc(-c3ccc(OC)cc3)c2C#N)cc1` it was 103%.
